In PubChem BioAssay (EPA / NIEHS) one finds outcome and AC50 data, which are given here for five compounds.

Calls of active or inactive are those of the source. The calls were made as follows: active = hit-call score of the fitted dose curve at least 0.9, where 1 is the maximum; inactive = score below 0.9.

Read-out in assay [1]: TIMP metallopeptidase inhibitor 1 (TIMP1), TIMP1 (gene 7076)
The assay is described as follows: BSK_hDFCGF_TIMP1: BioMAP Diversity Plus: hDFCGF Assay for TIMP metallopeptidase inhibitor 1 (TIMP1) Biomarker Activity (AID 2283062). Conditions: primary human foreskin fibroblasts; actives raise or lower the signal. In short, it runs like this: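 Fibroblasts from human foreskin are treated with test chemical and harvested at 24 h. TIMP-1 is quantified by ELISA, and gain or loss of signal is scored against DMSO.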

Read-out in assay [2]: Monokine induced gamma interferon (MIG), CXCL9 (gene 4283)
The assay is described as follows: BSK_hDFCGF_MIG: BioMAP Diversity Plus: hDFCGF Assay for Monokine induced gamma interferon (MIG) Biomarker Activity (AID 2283063). Conditions: primary human foreskin fibroblasts; actives raise or lower the signal. The procedure, abridged:
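MIG signal, determined by ELISA, reflects 24 h chemical exposure of human skin primary fibroblasts. DMSO serves as negative control and baseline.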

Read-out in assay [3]: Plasminogen activator inhibitor-1 (PAI1), SERPINE1 (gene 5054)
The assay is described as follows: BSK_hDFCGF_PAI1: BioMAP Diversity Plus: hDFCGF Assay for Plasminogen activator inhibitor-1 (PAI1) Biomarker Activity (AID 2283066). The conditions noted are these: primary human foreskin fibroblasts; actives raise or lower the signal. In short, it runs like this:
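PAI-1 levels in human dermal foreskin fibroblasts were quantified by ELISA 24 h after dosing, with gain or loss analysed against DMSO. Overt cytotoxicity was checked by sulforhodamine B total-protein staining in parallel cultures.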

Read-out in assay [4]: Intercellular Adhesion Molecule 1 (ICAM1), ICAM1 (gene 3383)
The assay is described as follows: BSK_KF3CT_ICAM1: BioMAP Diversity Plus: KF3CT Assay for Intercellular Adhesion Molecule 1 (ICAM1) Biomarker Activity (AID 2283067). The conditions noted are these: primary human keratinocytes with fibroblasts; actives raise or lower the signal. In short, it runs like this: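 Dose the keratinocyte/fibroblast co-culture, wait 24 h, measure ICAM-1 by ELISA, then fit increases or decreases against DMSO. Cytotoxicity is checked in parallel cultures by SRB total-protein staining.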

Read-out in assay [5]: Interleukin-1 alpha (IL1a), IL1A (gene 3552)
Nature of the assay: BSK_KF3CT_IL1a: BioMAP Diversity Plus: KF3CT Assay for Interleukin-1 alpha (IL1a) Biomarker Activity (AID 2283070). Conditions: primary human keratinocytes with fibroblasts; actives raise or lower the signal. In short, it runs like this:
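IL-1a was detected by ELISA 24 h after chemical treatment of a co-culture of human skin keratinocytes and foreskin fibroblasts. Gain or loss of signal was fitted against the DMSO baseline.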

Read-out in assay [6]: TIMP metallopeptidase inhibitor 2 (TIMP2), TIMP2 (gene 7077)
Nature of the assay: BSK_KF3CT_TIMP2: BioMAP Diversity Plus: KF3CT Assay for TIMP metallopeptidase inhibitor 2 (TIMP2) Biomarker Activity (AID 2283071). The conditions noted are these: primary human keratinocytes with fibroblasts; actives raise or lower the signal. The procedure, abridged:
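TIMP-2 measured by ELISA at 24 h in human keratinocyte/fibroblast primary co-cultures exposed to chemicals. Both increases and decreases were fitted against DMSO. Parallel cultures were stained with SRB for total protein as an overt-cytotoxicity check.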

Read-out in assay [7]: Transforming growth factor beta 1 (TGFb1), TGFB1 (gene 7040)
The assay is described as follows: BSK_KF3CT_TGFb1: BioMAP Diversity Plus: KF3CT Assay for Transforming growth factor beta 1 (TGFb1) Biomarker Activity (AID 2283072). Conditions: primary human keratinocytes with fibroblasts; actives raise or lower the signal. In short, it runs like this: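 ELISA quantifies TGF-b1 at 24 h post-dose in a primary human skin co-culture of keratinocytes and fibroblasts, with gain or loss judged against DMSO. Parallel SRB total-protein staining flags overt cytotoxicity.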

Read-out in assay [8]: C-C motif chemokine 2 (Homo sapiens) (UniProt P13500)
The assay is described as follows: BSK_KF3CT_MCP1: BioMAP Diversity Plus: KF3CT Assay for Monocyte Chemoattractant Protein 1 (MCP1/CCL2) Biomarker Activity (AID 2283073). Conditions: primary human keratinocytes with fibroblasts; actives raise or lower the signal. In short, it runs like this:
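Keratinocytes and foreskin fibroblasts were co-cultured, dosed with chemical, and sampled 24 h later. MCP-1 was quantified by ELISA, and the endpoint was analyzed with bidirectional fitting using DMSO as negative control.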

Read-out in assay [9]: urokinase plasminogen activator (uPA), PLAU (gene 5328)
The assay is described as follows: BSK_KF3CT_uPA: BioMAP Diversity Plus: KF3CT Assay for urokinase plasminogen activator (uPA) Biomarker Activity (AID 2283075). The conditions noted are these: primary human keratinocytes with fibroblasts; actives raise or lower the signal. In short, it runs like this:
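ELISA read-out of uPA 24 h after dosing human skin keratinocytes co-cultured with foreskin fibroblasts. Signal change fitted both ways relative to DMSO; sulforhodamine B on parallel cultures marks overt cytotoxicity.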

Read-out in the next assay: CD40, CD40 (gene 958)
The assay is described as follows: BSK_LPS_CD40: BioMAP Diversity Plus: LPS Assay for CD40 Biomarker Activity (AID 2283076). Conditions: primary human HUVEC with PBMC; actives raise or lower the signal. The procedure, abridged: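 CD40 signal, measured by ELISA, is fitted in both directions relative to DMSO vehicle. The system is an LPS-driven human vascular primary co-culture of endothelial cells and PBMC, sampled 24 h after compound addition.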

Read-out in assay [10]: Interleukin-8 (IL8), CXCL8 (gene 3576)
Nature of the assay: BSK_LPS_IL8: BioMAP Diversity Plus: LPS Assay for Interleukin-8 (IL8) Biomarker Activity (AID 2283078). Conditions: primary human HUVEC with PBMC; actives raise or lower the signal. In short, it runs like this:
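Endothelial cells and PBMC from human donors are co-cultured, treated with chemicals and LPS, then assayed for IL-8 by ELISA after 24 h. Parallel SRB staining (0.1% SRB after 10% TCA fixation, 560 nm) flags cytotoxicity.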

Assay [11] can be described thus: BSK_LPS_SRB: Viability Assessment in the BioMAP Diversity Plus: LPS Assay (AID 2283079).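 Also: total protein by sulforhodamine B absorbance as a cytotoxicity measure; measured one day after compound addition; fitted in both directions against DMSO so loss or gain of signal counts.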 Conditions: primary human HUVEC with PBMC. In short, it runs like this:
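Overt cytotoxicity was gauged by sulforhodamine B total-protein staining in a primary human vascular endothelial and mononuclear cell co-culture 24 h post-dosing. Activity was fitted in both directions relative to DMSO.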

Read-out in assay [12]: Interleukin-1 alpha (IL1a), IL1A (gene 3552)
The assay is described as follows: BSK_LPS_IL1a: BioMAP Diversity Plus: LPS Assay for Interleukin-1 alpha (IL1a) Biomarker Activity (AID 2283080). Conditions: primary human HUVEC with PBMC; actives raise or lower the signal. In short, it runs like this: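 Measured: IL-1 alpha via ELISA at 24 h in LPS-activated human umbilical vein endothelium–PBMC co-culture. Baseline: DMSO, bidirectional fitting.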

Read-out in assay [13]: Monocyte Chemoattractant Protein-1 (MCP1), CCL2 (gene 6347)
The assay is described as follows: BSK_LPS_MCP1: BioMAP Diversity Plus: LPS Assay for Monocyte Chemoattractant Protein-1 (MCP1) Biomarker Activity (AID 2283081).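 As to AC50: secreted MCP-1 protein quantified by ELISA in culture supernatant.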 The conditions noted are these: primary human HUVEC with PBMC; actives raise or lower the signal. In short, it runs like this:
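LPS-stimulated HUVEC/PBMC co-culture; chemical, 24 h; MCP-1 by ELISA; bidirectional fit vs DMSO; cytotoxicity via SRB (0.1% stain, 10% TCA fix, 560 nm) in parallel wells.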

Assay [14] in a line: BSK_KF3CT_SRB: Viability Assessment in the BioMAP Diversity Plus: KF3CT Assay (AID 2283069). The conditions noted are these: primary human keratinocytes with fibroblasts. In short, it runs like this: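 Cytotoxicity was gauged by SRB staining (0.1% SRB, 10% TCA fixation, 560 nm) of parallel cultures at 24 h. The cells were primary human skin keratinocytes co-cultured with fibroblasts, and activity was fitted in both directions against DMSO.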

Read-out in assay [15]: Matrix Metallopeptidase 9 (MMP9), MMP9 (gene 4318)
Nature of the assay: BSK_KF3CT_MMP9: BioMAP Diversity Plus: KF3CT Assay for Matrix Metallopeptidase 9 (MMP9) Biomarker Activity (AID 2283074). Conditions: primary human keratinocytes with fibroblasts; actives raise or lower the signal. The procedure, abridged:
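MMP-9 quantified by ELISA after 24 h chemical treatment of primary human skin keratinocyte/fibroblast co-cultures; gain or loss fitted against DMSO, with parallel SRB staining (0.1% SRB, 560 nm) for overt cytotoxicity.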

Read-out in assay [16]: Vascular cell adhesion molecule 1 (VCAM1), VCAM1 (gene 7412)
Nature of the assay: BSK_hDFCGF_VCAM1: BioMAP Diversity Plus: hDFCGF Assay for Vascular cell adhesion molecule 1 (VCAM1) Biomarker Activity (AID 2283065). The conditions noted are these: primary human foreskin fibroblasts; actives raise or lower the signal. The procedure, abridged:
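Cells are dosed, cultured for 24 h, then VCAM-1 is quantified by ELISA; signal increases and decreases are both fitted relative to DMSO.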

Read-out in assay [17]: E-selectin (Homo sapiens) (UniProt P16581)
The assay is described as follows: BSK_LPS_Eselectin: BioMAP Diversity Plus: LPS Assay for Eselectin Biomarker Activity (AID 2283077). Conditions: primary human HUVEC with PBMC; actives raise or lower the signal. The procedure, abridged:
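Signal of E-selectin, detected by ELISA, served as the endpoint; cells were umbilical vein endothelium with PBMC, read 24 h after treatment. DMSO defined baseline, and both increases and decreases were fitted.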

Sequence of E-selectin (Homo sapiens) (P16581 whole entry, looked up): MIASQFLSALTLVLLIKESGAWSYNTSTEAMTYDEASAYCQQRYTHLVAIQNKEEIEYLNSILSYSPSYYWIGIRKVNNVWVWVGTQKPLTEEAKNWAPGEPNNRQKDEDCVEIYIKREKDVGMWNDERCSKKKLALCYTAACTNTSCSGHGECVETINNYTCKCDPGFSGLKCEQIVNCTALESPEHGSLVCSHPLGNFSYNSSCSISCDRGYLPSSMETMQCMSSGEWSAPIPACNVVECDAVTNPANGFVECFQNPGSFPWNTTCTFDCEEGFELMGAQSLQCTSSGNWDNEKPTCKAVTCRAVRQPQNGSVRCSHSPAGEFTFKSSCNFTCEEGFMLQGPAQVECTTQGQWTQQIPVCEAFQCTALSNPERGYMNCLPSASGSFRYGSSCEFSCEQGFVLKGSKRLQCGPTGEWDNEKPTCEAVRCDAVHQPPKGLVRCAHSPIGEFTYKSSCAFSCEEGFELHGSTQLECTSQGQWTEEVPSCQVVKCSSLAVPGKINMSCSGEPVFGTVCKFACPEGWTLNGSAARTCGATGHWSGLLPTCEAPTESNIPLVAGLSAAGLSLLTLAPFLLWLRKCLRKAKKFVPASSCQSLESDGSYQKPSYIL

For `O=P(OC(CCl)CCl)(OC(CCl)CCl)OC(CCl)CCl`, the result in [1], in [2], in assay [3], in assay [4], in assay [5] and in assay [6] was inactive. Besides, the outcome is “inactive” in assay [7]; “inactive” in [8]; “inactive” in assay [9]; “inactive” with CD40, CD40 (gene 958); “inactive” in assay [10]; “inactive” in assay [11]. The outcome in assay [12] and in [13] was inactive.

Turning to `CCNc1ccccc1`, the outcome in assay [1], in [2], in [3], in assay [4], in assay [14] and in assay [5] was inactive. The outcome in [6] was “inactive”; in assay [7], “inactive”; in assay [8] it was “inactive”; in assay [9], “inactive”; in the assay with CD40, CD40 (gene 958), “inactive”; in assay [10], “inactive”. The result in assay [11], in assay [12] and in [13] was inactive.

What is called AC50 is the midpoint of the concentration-response curve, whichever way the signal moves. In the case of `O=C(O)c1cccc(N(Cc2cccnc2)c2ccc(OC(F)F)c(OC(F)F)c2)c1`, the result in assay [1], in assay [2], in [4], in assay [14], in assay [5] and in assay [7] was inactive. Also, the outcome in assay [8] is “inactive”; in assay [15], “inactive”; in assay [9], “inactive”; in the assay with CD40, CD40 (gene 958), “inactive”; in assay [11], “inactive”. Also, the AC50 in assay [3] is 1.26 µM (active); in assay [10] it was 9.79 µM (active); in assay [12], 20 µM (active); in [13], 10.7 µM (active).

On to `CC1(C)C(=O)N(Br)C(=O)N1Br`, for which the result in assay [1], in assay [2], in [16], in assay [3], in assay [4] and in assay [5] was inactive. Also, the outcome was “inactive” in assay [7]; “inactive” in assay [8]; “inactive” in assay [9]; “inactive” in the assay with CD40, CD40 (gene 958); “inactive” in assay [17]; “inactive” in assay [10]. Further, the outcome in assay [11], in [12] and in [13] was inactive.

With `O=C(O)CC(O)C(=O)O` (centres undefined), the result in assay [1], in assay [2], in [3], in assay [4], in assay [5] and in [6] was inactive. For the same compound, the outcome in assay [7] is “inactive”; in assay [8] it was “inactive”; in assay [9], “inactive”; with CD40, CD40 (gene 958), “inactive”; in assay [17] it was “inactive”; in assay [10], “inactive”. The result in assay [11], in [12] and in [13] was inactive.
